High-throughput results: PubChem, National Center for Advancing Translational Sciences (NCATS)
This is a sample that favours compounds with a hit; in the whole collection about 5.5% have one here.
RORgamma inh: ROR gamma (mouse) transcription inhibition | Drosophila S2 Gal4-RORgamma UAS-luciferase reporter, 20 h | AID 2551 | Potency, µM (highest dose often 53.6 µM), for inactives: at the highest dose activity change, negative = inhibition, actives largely listed as inhibitors | P51450 | hit rate 5.4% among 310,000; note: % is set by controls: 0 for no effect and ±100 for the full control effect; nearly all actives have a fitted effect of over 60% in size
Target sequence (P51450 whole entry, looked up, the tested form may be a part): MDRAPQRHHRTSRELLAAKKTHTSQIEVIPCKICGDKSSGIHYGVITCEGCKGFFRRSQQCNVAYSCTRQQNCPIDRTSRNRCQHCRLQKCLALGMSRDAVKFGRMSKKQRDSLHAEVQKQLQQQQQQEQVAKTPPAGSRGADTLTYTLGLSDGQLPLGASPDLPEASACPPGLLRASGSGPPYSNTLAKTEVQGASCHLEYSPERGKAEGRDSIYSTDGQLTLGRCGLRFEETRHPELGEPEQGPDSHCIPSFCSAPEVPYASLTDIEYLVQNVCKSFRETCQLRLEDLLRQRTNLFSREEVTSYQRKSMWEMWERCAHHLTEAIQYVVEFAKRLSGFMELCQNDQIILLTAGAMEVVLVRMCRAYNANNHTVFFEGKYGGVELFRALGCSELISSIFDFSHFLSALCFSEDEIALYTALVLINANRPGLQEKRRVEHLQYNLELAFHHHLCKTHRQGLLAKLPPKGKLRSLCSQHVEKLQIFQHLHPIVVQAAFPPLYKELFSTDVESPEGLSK
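Drosophila S2 cells stably expressing Gal4-DBD/mouse RORγ fusion under metallothionein promoter plus UAS-luciferase; compound 1 h, then 700 uM CuSO4 induction for 20 h at ambient temperature; inhibition read as reduced luminescence.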
VP16 counter: counter-screen for ROR gamma inhibitors: Gal4-VP16 reporter. Drosophila S2 Gal4-VP16 UAS-luciferase, luminescence, 20 h. Potency, µM (doses to about 53.6 µM), inactives show at the highest dose activity, negative = inhibition, most hits filed as inhibitors. hit rate 3.5% among 310,000. AID 2546;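 note: Gal4-VP16 expression switched on by copper sulfate through the metallothionein promoter; % is set by controls: 0 for no effect and ±100 for the full control effect; nearly all actives have a fitted effect of over 50% in size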
Integrin act MD: integrin-mediated muscular dystrophy alleviation activation; AID 624291; Potency, µM (series often up to 38.3 µM), for inactives: at the highest dose activation, hits mostly activators; alpha7betagal myoblasts, beta-gal FDG fluorescence, 48 h; hit rate 0.064% among 350,000;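 note: 100% = response of the positive control SU9516; nearly all actives have a fitted effect of over 60% in size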
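alpha7betagal+/- myoblasts (passage 13, 250/well) treated 48 h at 37C with compounds at 1:260 dilution of DMSO stock. Lysed, then beta-galactosidase activity read as FDG fluorescence (ex 480/em 540) after 30 min, with pre-read for autofluorescence.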
uPA generation: blocks generation of uPA at the cell surface; AID 540303; Potency, µM (series often up to 38.3 µM), without a hit: at the highest dose activity change, negative = inhibition, usual class: inhibitors; cell surface uPA generation assay, qHTS; hit rate 0.31% among 330,000; active = well fitted inhibition curve with a large enough effect; inconclusive = small, poorly fitted or top-dose-only effect; inactive = no such curve, though single readings can be large or run the other way; tested in mouse RAW 264.7 cells; note: % is set by controls: 0 for no effect and ±100 for the full control effect; nearly all actives have a fitted effect of over 55% in size
Chronic BCR inh: inhibitors of chronic active B-cell receptor signaling. ABC-DLBCL IkBa-CBG/CBR reporter, luminescence ratio, 4 h. Potency, µM (titrated, usually from 46.1 µM), inactives show at the highest dose activity change, negative = inhibition, usual class: inhibitors. hit rate 0.05% among 340,000; active = well fitted inhibition curve with a large enough effect in the signal ratio, with a control signal flat, not every such curve was filed as active; inconclusive = small, poorly fitted or top-dose-only effect, or effect the other way, or a change in a side signal; the % refers to the signal ratio;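 note: plate controls were basal doxycycline-induced cells for no effect and cells given 10 µM MG132 for full effect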
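Doxycycline induced both beetle luciferases in TMD8 lymphoma cells; IKK-driven degradation limits the IkappaBalpha-fused green signal, while red luminescence normalises for cell number and nonspecific effects. Compounds tested up to 46 uM, 4 hrs.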
Mito fusion yeast: mitochondrial division inhibition or fusion activation | S. cerevisiae fusion-defective mutant growth rescue, CellTiterGlo 48 h | Potency, µM (titrated, usually from 46.1 µM), for inactives: top-dose growth rescue (activation), usual class: activators | hit rate 0.23% among 320,000; note: % of control where 0% means no effect; nearly all actives have a fitted effect of over 45% in size
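Read-out: ATP-based luminescence (CellTiterGlo, 10 min ambient) reporting growth of fusion-defective ts yeast after 48 hours at 37C on glycerol/ethanol YPEG medium in the presence of compound.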
Numbers without * were called inactive; u = inconclusive; x = not tested or not shown; ! = not active in a repeat; [ ] = another dose, or the depositor's remark. Unless noted, calls come from the whole dose curve; as a rule, active = well fitted curve in the direction sought with a large enough effect; inconclusive = small, poorly fitted or top-dose-only effect, or another doubt; inactive = no such curve, though single readings can be large; an effect the other way counts as inactive or inconclusive. Potency is the fitted concentration of half-maximal effect.

SMILES	RORgamma inh	VP16 counter	Integrin act MD	uPA generation	Chronic BCR inh	Mito fusion yeast
Cc1ccc(/C=C/C(=O)c2ccccc(=O)c2O)cc1C	2.8µM*	3.5µM*	-21%	-18%	u	17%
C/C(=N\Nc1nc2c(s1)CCCC2)c1ccc(Cl)cc1	1.3µM*	11µM*	0%	7%	5%	-10%
COCCNc1c2c(nc3c(-c4ccccc4)c(C)nn13)CCC2	-40%	-3%	13%	-4%	20%	12%
O=C(c1c(F)cccc1F)N1CCN(c2cccc(C(F)(F)F)c2)CC1	u	18µM*	16%	-5%	0%	6%
COc1ccc(C(=O)NCc2nnc(SCC(=O)NCCc3ccccc3)o2)cc1	1%	-2%	3%	-1%	-12%	-3%
O=C(Nc1nc2ccccc2n1CCN1CCCCC1)C1CCCCC1	2µM*	7.1µM*	-19%	-3%	2%	-4%
CSc1cccc(NC(=S)N(CCN(C)C)C(C)c2ccncc2)c1 (centres undefined)	u	-3%	7%	-10%	-1%	-5%
Cc1ccccc1NC(=O)c1ccc(F)c(S(=O)(=O)N(C)Cc2ccccc2)c1	x	x	x	x	-2%	x
Fc1cccc(NC(=S)NCc2ccccc2Cl)c1	7.1µM*	11µM*	-32%	2%	u	-2%
CCCn1c(-c2ccc(F)cc2)nc2c(NCC3CCN(C)CC3)nc(C)nc21	-20%	-6%	x	x	x	x
CN[C@H](C)CCC=C(C)C	2%	-11%	x	x	x	x
COc1cccc(/C=C/C(=O)c2ccc3c(c2)OCCO3)c1OC	11µM*	u	-1%	-13%	u	-6%
Cc1onc(-c2ccccc2)c1C(=O)NC(=S)NNC(=O)c1ccncc1	u	u	7%	-1%	u	-5%
S=c1[nH]nc(-c2ccccc2)n1/N=C/c1cccc(Br)c1	7.1µM*	7.1µM*	-24%	-1%	u	-8%
CC1CCc2sc(C(=O)NNC(=S)NC3CC3)cc2C1 (centres undefined)	u	-18%	40%	0%	u	-11%
Fc1cccc(-n2cc(-c3ccccc3)c3c(=S)nc[nH]c32)c1	2.5µM*	0.63µM*	-1%	-26%	-9%	-2%
O=C(CCCn1c(=O)[nH]c2ccccc2c1=O)N1CCN(c2ccccn2)CC1	-23%	-10%	7%	1%	-1%	2%
Cn1nc([N+](=O)[O-])c(C(C#N)c2ccccn2)c(Cl)c1=O (centres undefined)	10µM*	u	-61%	u	u	3%
Cc1cccc(CN2C(=O)NC(c3ccccc3)(c3ccccc3)C2=O)c1	u	4%	-4%	6%	0%	9%
Fc1ccc(-c2nc3c(-c4ccc(Cl)cc4)cnn3cc2CCN2CCOCC2)cc1	-11%	-11%	16%	8%	5%	2%
CC(C)CN(C(=O)c1ccc([N+](=O)[O-])s1)c1c(N)n(Cc2ccccc2)c(=O)[nH]c1=O	x	x	6%	-16%	3%	-3%
CC(/C=N/n1c(COc2ccccc2)n[nH]c1=S)=C\c1ccco1	7.1µM*	-19%	-5%	-2%	0%	27%
Cc1c(-c2ccc(Cl)cc2)noc1C1CCN(CCc2ccccc2)CC1	20%	-4%	x	x	x	x
COc1ccc(Nc2ccc3c(c2)=NC2(CCCCC2)[N+]=3[O-])cc1	11µM*	11µM*	-61%	-12%	u	2%
O=C(c1cccc(S(=O)(=O)Nc2ccccc2Cl)c1)N1CCCCCC1	x	x	-3%	0%	2%	5%
SMILES	RORgamma inh	VP16 counter	Integrin act MD	uPA generation	Chronic BCR inh	Mito fusion yeast
C=CCn1c(=S)[nH]c2nc3c(cc2c1=O)CCCC3	7.1µM*	7.1µM*	-22%	-13%	u	13%
CC(=O)Nc1ccc(S(=O)(=O)n2cnc3cc(C)c(C)cc32)cc1	3%	11µM*	-13%	-2%	-1%	1%
CCC1=NN(C(=O)C(=O)Nc2ccc(OC)cc2)C(O)(C(F)(F)F)C1 (centres undefined)	u	-22%	-16%	-7%	1%	-3%
CCn1c(=O)c(C(=O)NNC(=O)Cc2ccccc2)c(O)c2ccccc21	13µM*	-22%	27%	2%	-2%	3%
NC(=O)c1ccc2nc(NC(=O)c3ccc(N)cc3)sc2c1	12%	-14%	-8%	-14%	u	-1%
O=S(=O)(c1ccccc1Br)N(Cc1ccccc1)Cc1ccco1	3%	-13%	x	x	x	x
CCOc1ccc2c(c1)-c1c(ssc1=S)C(C)(C)N2C(=O)CSC1=NCCS1	3.2µM*	7%	-22%	3%	u	u
COc1cc(Nc2cc(C)nc3nc(C)nn23)cc(OC)c1OC	-25%	13µM*	-3%	4%	-1%	-6%
CC(C)[C@H](NC(=O)[C@@H]1CSSC[C@H](NC(=O)[C@H](CC(=O)O)NC(=O)[C@H](C)NC(=O)[C@@H](NC(=O)CNC(=O)[C@H](C)N)[C@@H](C)O)C(=O)N[C@@H](Cc2ccccc2)C(=O)N[C@@H](Cc2c[nH]c3ccccc23)C(=O)N[C@@H](CCCCN)C(=O)N[C@@H](Cc2ccc(O)cc2)C(=O)N1)C(=O)O	15%	-15%	x	x	x	x
CCOC(=O)c1sc(NC(=O)CSc2n[nH]c(-c3ccc(Cl)cc3Cl)n2)c(C#N)c1C	11µM*	u	0%	-4%	7%	1%
CCCCNc1c(C(=O)OCC)c(C)nc2c1cnn2CC	32µM*!	u	x	-2%	x	23µM*
COc1cc(Cl)c(S(=O)(=O)NCc2ccccn2)cc1Cl	11µM*	-10%	4%	7%	0%	-2%
Cc1cc(C(F)(F)F)n2nc(-c3cccs3)cc2n1	-2%	-10%	-18%	-3%	9%	3%
NS(=O)(=O)c1ccc(CCNc2ncnc3c2cnn3-c2cccc(Cl)c2)cc1	x	x	x	x	12%	x
COC(=O)Cc1ccc(NC(=S)NCCSc2ccc(C)cc2)cc1	u	1%[10 µM]	-14%	6%	-4%	-7%
CCc1n[nH]c(=S)n1/N=C/c1ccc2c(c1)OCO2	11µM*	u	0%	x	1%	-12%
COC(=O)c1cccc(Cn2c(Cl)c(/C=N/NC(=O)c3ccco3)sc2=O)c1	u	-5%	-14%	-26%	-24%	-7%
N/C(=N\NC(=O)c1ccc(F)cc1)c1cc2ccccc2oc1=O	3.5µM*	u	-25%	-5%	-7%	2%
COC(=O)CSc1nnc(NC(=O)c2ccc3c(c2)OCO3)s1	6.3µM*	u	-3%	u	8%	1%
C1=C\CCC2(OCCO2)C2(CC/1)OCCO2	x	x	-7%	x	x	x
COc1ccc2oc(-c3ccc(NC(=O)c4ccc(N5CCOCC5)c([N+](=O)[O-])c4)cc3)nc2c1	27%	-10%	-15%	-19%	3%	-2%
CC(C)(C)c1cc(C(C)(C)C)cc(S(=O)(=O)CCc2ccccn2)c1	11µM*	-19%	36%	3%	4%	-4%
CCN1C(=O)[C@@H]2[C@H](C1=O)[C@@H]1C(=O)Nc3ccccc3C(=O)N1[C@@H]2c1ccc(OC)cc1	x	x	24%	-1%	5%	-6%
